# “And” between values parts separate entries of the source, which are not always exact repeats. Equal values may be shown once. Results filed as inconclusive are left out. Entries that show only a call come without a potency. The source made the active and inactive calls. Calls come from the whole dose curve; as a rule, active = well fitted cell-killing curve with a large enough effect; inconclusive = small, poorly fitted or top-dose-only effect; inactive = flat fitted curve, though single readings scatter.
# Assay: qHTS of pediatric cancer cell lines to identify multiple opportunities for drug repurposing: Primary screen for DAOY cells (AID 1347090); note: nearly all actives have a fitted effect of over 55% in size
# Details: DAOY medulloblastoma viability, CellTiter-Glo luminescence, 48 h; series mostly up to 46 µM; activity change, negative = cytotoxic: at the top concentration
# Excerpt: Drug repurposing or repositioning has been offered as a strategy for drug development in oncology programs. This approach has special potential for childhood cancers and other rare or orphan diseases, where the expected return on new drug development has been a disincentive to pharmaceuticals.
# In this project we exploit the poly-pharmacology of drugs to discover new indications via phenotypic screening of a panel of 19 well-characterized cell lines derived from solid tumors seen in children and adolescents. The goal is to identify approved drugs with previously unrecognized anticancer properties that has the potential to reveal new mechanisms and biological processes involved in carcinogenesis or drug resistance. We employed a titration-based paradigm (quantitative high-throughput screening or qHTS), where all compounds were tested at multiple concentrations for their effect on cell viability. Concentration-response curves (CRCs) were derived directly from the primary screen, and both potency and efficacy values were used to identify compounds with robust bioactivity profiles. We screened the NIH Chemical Genomics Center (NCGC) Pharmaceutical Collection (NPC) and Mechanism Interrogation Plate (MIPE) small molecule collections of approved and investigational compounds against these cell lines; and measured metabolically active cells after 48 hours of compound treatment as a proxy for cell viability.
# Assay Submitter: Nathalia J. Martinez, National Center for Advancing Translational Sciences, National Institutes of Health, Rockville, MD, USA; email: natalia.martinez@nih.gov
# [1] Shen, M et al. Quantitative high-throughput phenotypic screening of pediatric cancer cell lines identifies multiple opportunities for drug repurposing. Oncotarget 2017 Dec 19;9(4):4758-4772. PMID 29435139.
# The cells were obtained from University of North Carolina (UNC), Pediatric Preclinical Testing Program (PPT), and Coriell Institute (CI).
# qHTS cell viability assay:
# Cells were assayed in growth media at a density of 500-1,000 cells/well. Five microliters of cells were dispensed into 1,536-well, white, solid-bottom, TC-treated plates (Greiner Bio One) using a multidrop dispenser and incubated at 37 degrees C, 5% CO2, under a humidified atmosphere for 5 hours. Twenty-three nanoliters of compounds and controls (neutral control DMSO or positive control bortezomib at final concentration of 2.3 µM) were subsequently transferred by Kalypsys pintool. For primary screens, the MIPE collection was tested at 11-point dilutions (final concentrations range from 0.78 nM to 46 µM) and the NPC collection at 8-point dilutions (final concentrations range from 0.59 nM to 46 µM). Compounds tested in follow-up screens were assayed at 11-point dilutions. Cells were incubated for 48 hours, followed by addition of 3 uL of CellTiter-Glo (Promega). After a 15 min incubation at room temperature, samples were analyzed for luminescence intensity using a ViewLux High-throughput CCD imager equipped with clear filters.
# Potency is the fitted concentration of half-maximal effect.
SMILES,Potency,"activity change, negative = cytotoxic"
Cc1oc(=O)oc1CN1CCN(c2cc3c(cc2F)c(=O)c(C(=O)O)c2n3C(C)S2)CC1 (stereo not given),inactive,
CC1=C(C(=O)O)N2C(=O)[C@@H](NC(=O)C(N)c3ccccc3)[C@H]2SC1 (stereo not given in full),,6.46% (inactive)
COC(c1ccccc1)(c1ccccc1)[C@H](Oc1nc(C)cc(C)n1)C(=O)O,inactive,
CC(C)(Sc1cc(C(C)(C)C)c(O)c(C(C)(C)C)c1)Sc1cc(C(C)(C)C)c(O)c(C(C)(C)C)c1,inactive,
Cc1ccnc2c1NC(=O)c1cccnc1N2C1CC1,,-4.18% (inactive)
Nc1nc(F)nc2c1ncn2[C@@H]1O[C@H](CO)[C@@H](O)[C@@H]1O,1.48 µM (active),
CC(=O)[C@H]1CC[C@H]2[C@@H]3CC=C4C[C@@H](O)CC[C@]4(C)[C@H]3CC[C@]12C,inactive,
Oc1c(Cl)cc(Cl)c2cccnc12,4.22 µM (active) and 9.35 µM (active),
CC(C)(C#N)c1cc(Cn2cncn2)cc(C(C)(C)C#N)c1,inactive,
CCOC(=O)c1ccc(OC(=O)CCCCCN=C(N)N)cc1,inactive,
CN1CCN(c2c(F)cc3c(=O)c(C(=O)O)cn(CCF)c3c2F)CC1,inactive,
CCn1cc(C(=O)O)c(=O)c2cc(F)c(N3CCN(C)CC3)cc21,inactive,
COc1ccc2cc3[n+](cc2c1OC)CCc1cc2c(cc1-3)OCO2,6.68 µM (active) and 18.7 µM (active),
CCCOc1ccc(C(=O)OCCN(CC)CC)cc1N,inactive,
COc1c(N2CCNC(C)C2)c(F)cc2c(=O)c(C(=O)O)cn(C3CC3)c12 (stereo not given),inactive,
Cn1nnc2c(C(N)=O)ncn2c1=O,inactive,
CC[C@H](C)C(=O)O[C@H]1C[C@@H](C)C=C2C=C[C@H](C)[C@H](CC[C@@H]3C[C@@H](O)CC(=O)O3)[C@H]21,8.41 µM (active) and 9.35 µM (active),
CC[C@H](NC(C)C)[C@H](O)c1ccc(O)c2[nH]c(=O)ccc12,inactive,
COc1ccccc1OCC(O)COC(N)=O (stereo not given),inactive,
CC1=NN(c2ccccc2)C(=O)C1,inactive,

SMILES,Potency,"activity change, negative = cytotoxic"
O=C(NCC1CN(c2ccc(N3CCOCC3=O)cc2)C(=O)O1)c1ccc(Cl)s1 (stereo not given),inactive,
CN(C)CCc1c[nH]c2ccc(C[C@H]3COC(=O)N3)cc12,inactive,
O=c1oc2c(O)c(O)cc3c(=O)oc4c(O)c(O)cc1c4c23,,-7.92% (inactive)
CN(Cc1cc(Br)cc(Br)c1N)C1CCCCC1,inactive,
COC(=O)Nc1nc2ccc(Sc3ccccc3)cc2[nH]1,1.06 µM (active),
CC(C)C[C@H](NC(=O)[C@H](CCc1ccccc1)NC(=O)CN1CCOCC1)C(=O)N[C@@H](Cc1ccccc1)C(=O)N[C@@H](CC(C)C)C(=O)[C@@]1(C)CO1,53.1 nM (active) and 93.5 nM (active),
CCN(CC)CC#CCOC(=O)C(O)(c1ccccc1)C1CCCCC1 (stereo not given),,6.85% (inactive)
CCn1cc(C(=O)O)c(=O)c2cc(F)c(N3CCNCC3)cc21,inactive,
NC(=O)c1cccc(N)c1,,-1.82% (inactive)
CCN(C)C(=O)Oc1cccc([C@H](C)N(C)C)c1,inactive,
CCC(C)(C)c1ccc(CC(C)CN2C[C@@H](C)O[C@@H](C)C2)cc1 (stereo not given in full),,-19.9% (inactive)
CC(C)OC(=O)C(C(=O)OC(C)C)=C1SC=CS1,,1.7% (inactive)
O=P(O)(O)C(O)(Cc1cccnc1)P(=O)(O)O,inactive,
CC(=O)CC(c1ccccc1)c1c(O)c2ccccc2oc1=O (stereo not given),inactive,
CCOCC(O)COc1ccc(NC(=O)CC[S+](C)C)cc1 (stereo not given),inactive,
NC(=O)c1cccnc1,inactive,
CN(C)c1ccc(C(=C2C=CC(=[N+](C)C)C=C2)c2ccc(N(C)C)cc2)cc1,2.66 µM (active) and 1.48 µM (active),
CCN[C@H]1C[C@H](C)S(=O)(=O)c2sc(S(N)(=O)=O)cc21,inactive,
C[C@@H](CN1CC(=O)NC(=O)C1)N1CC(=O)NC(=O)C1,inactive,
CCCCOc1ccc(CC(=O)NO)cc1,11.8 µM (active),
